Data: publication PMC7862700, “An all-to-all approach to the identification of sequence-specific readers for epigenetic DNA modifications on cytosine”

Legend:
Experiment in all cases: DAPPL (digital affinity profiling via proximity ligation, sequencing); 10 mM Tris-HCl pH 7.5, 50 mM NaCl, 1 mM DTT, 4% glycerol, room temperature, 30 min; GST-TFs on glutathione beads, 16-mer random dsDNA library, 0.1% formaldehyde crosslink after washing; high values mean tight binding
Details in all cases: protein: recombinant; tags: N-terminal GST; dsDNA, one strand shown
FLI1 = target: T1, FLI1 (Homo sapiens, UniProt Q01543 1-452)
T1 sequence: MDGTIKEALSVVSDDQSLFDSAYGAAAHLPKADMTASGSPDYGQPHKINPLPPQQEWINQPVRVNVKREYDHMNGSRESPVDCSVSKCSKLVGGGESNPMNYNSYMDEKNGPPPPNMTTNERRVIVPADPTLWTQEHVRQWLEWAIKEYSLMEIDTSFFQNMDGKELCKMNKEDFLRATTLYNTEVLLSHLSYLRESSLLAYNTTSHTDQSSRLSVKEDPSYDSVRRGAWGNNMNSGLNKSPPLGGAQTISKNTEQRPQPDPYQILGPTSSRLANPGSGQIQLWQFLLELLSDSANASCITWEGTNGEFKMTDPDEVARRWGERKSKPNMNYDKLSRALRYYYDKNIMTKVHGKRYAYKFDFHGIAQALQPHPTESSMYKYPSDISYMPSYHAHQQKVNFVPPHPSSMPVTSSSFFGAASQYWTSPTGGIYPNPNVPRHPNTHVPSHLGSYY
Method in brief: (§1)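 Human transcription factors were made in yeast as GST fusions, captured on glutathione beads and barcoded with DNA. With a tag-only sample included, the pool was incubated with 200 nmole of a random double-stranded 16-mer DNA library in Tris/NaCl/DTT/glycerol buffer at room temperature for 30 min, then crosslinked with 0.1% formaldehyde after washing, ligated by proximity, amplified and sequenced. For binding signal, each hexamer's read frequency for a factor is divided by its frequency for the tag-only sample.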

ELK1 = target: T2, ELK1 (Homo sapiens, UniProt P19419 1-428)
T2 sequence: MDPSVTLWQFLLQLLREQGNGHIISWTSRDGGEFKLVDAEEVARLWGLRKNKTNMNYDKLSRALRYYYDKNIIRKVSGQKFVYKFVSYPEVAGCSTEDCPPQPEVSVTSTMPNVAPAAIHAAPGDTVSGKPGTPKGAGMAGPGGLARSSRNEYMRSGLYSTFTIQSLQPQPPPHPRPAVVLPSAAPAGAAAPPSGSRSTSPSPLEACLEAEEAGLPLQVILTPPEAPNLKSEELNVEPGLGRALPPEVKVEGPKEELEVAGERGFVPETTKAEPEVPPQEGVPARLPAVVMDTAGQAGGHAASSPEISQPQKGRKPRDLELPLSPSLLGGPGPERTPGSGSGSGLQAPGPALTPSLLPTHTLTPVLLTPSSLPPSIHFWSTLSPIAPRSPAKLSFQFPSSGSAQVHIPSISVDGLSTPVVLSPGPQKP
Method in brief: as §1

GABPA = target: T3, GABPA (Homo sapiens, UniProt Q06546 1-454)
T3 sequence: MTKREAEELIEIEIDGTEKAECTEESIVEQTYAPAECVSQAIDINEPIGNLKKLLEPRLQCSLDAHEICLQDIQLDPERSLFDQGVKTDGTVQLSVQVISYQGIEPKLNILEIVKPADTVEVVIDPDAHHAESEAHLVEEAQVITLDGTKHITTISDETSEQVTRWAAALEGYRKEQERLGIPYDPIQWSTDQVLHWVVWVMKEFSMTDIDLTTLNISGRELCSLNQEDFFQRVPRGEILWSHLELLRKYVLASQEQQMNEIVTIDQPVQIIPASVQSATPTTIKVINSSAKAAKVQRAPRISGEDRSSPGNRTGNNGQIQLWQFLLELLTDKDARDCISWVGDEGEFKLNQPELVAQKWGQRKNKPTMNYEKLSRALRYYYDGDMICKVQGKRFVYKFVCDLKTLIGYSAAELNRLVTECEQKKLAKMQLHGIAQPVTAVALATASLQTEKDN
Method in brief: as §1

ERG = target: T4, ERG (Homo sapiens, UniProt P11308 1-479)
T4 sequence: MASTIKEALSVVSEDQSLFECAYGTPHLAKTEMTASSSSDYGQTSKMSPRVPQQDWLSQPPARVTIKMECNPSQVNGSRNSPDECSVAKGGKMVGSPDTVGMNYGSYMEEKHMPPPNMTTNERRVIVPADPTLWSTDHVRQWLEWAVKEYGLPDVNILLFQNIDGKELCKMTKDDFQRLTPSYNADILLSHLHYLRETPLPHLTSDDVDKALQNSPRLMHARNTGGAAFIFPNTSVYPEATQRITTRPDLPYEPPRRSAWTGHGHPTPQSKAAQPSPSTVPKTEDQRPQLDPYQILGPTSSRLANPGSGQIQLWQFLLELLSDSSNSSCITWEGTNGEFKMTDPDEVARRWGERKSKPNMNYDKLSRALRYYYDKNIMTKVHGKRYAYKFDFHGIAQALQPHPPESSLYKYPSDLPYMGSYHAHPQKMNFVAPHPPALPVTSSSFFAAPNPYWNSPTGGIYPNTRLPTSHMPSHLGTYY
Method in brief: as §1

ELF1 = ELF1 (Homo sapiens, UniProt P32519 1-619)
Chain of ELF1 (P32519 whole entry): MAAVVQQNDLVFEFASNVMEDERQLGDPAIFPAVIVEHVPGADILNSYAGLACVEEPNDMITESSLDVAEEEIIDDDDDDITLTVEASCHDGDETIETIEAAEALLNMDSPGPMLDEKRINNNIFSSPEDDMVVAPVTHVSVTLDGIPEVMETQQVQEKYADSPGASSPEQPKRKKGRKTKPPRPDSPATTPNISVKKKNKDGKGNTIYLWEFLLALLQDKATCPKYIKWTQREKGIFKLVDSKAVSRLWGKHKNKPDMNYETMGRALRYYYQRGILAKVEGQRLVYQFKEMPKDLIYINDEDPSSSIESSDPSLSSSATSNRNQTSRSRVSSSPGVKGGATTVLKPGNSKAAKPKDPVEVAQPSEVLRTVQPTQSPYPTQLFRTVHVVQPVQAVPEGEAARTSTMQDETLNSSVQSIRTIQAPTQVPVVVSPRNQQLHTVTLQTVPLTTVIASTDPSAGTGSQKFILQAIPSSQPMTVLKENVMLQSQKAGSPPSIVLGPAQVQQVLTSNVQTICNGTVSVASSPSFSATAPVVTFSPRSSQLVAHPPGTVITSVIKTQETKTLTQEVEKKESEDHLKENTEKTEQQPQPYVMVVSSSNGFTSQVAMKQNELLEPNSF
Method in brief: as §1

EHF = target: T5, EHF (Homo sapiens, UniProt Q9NZC4 1-300)
T5 sequence: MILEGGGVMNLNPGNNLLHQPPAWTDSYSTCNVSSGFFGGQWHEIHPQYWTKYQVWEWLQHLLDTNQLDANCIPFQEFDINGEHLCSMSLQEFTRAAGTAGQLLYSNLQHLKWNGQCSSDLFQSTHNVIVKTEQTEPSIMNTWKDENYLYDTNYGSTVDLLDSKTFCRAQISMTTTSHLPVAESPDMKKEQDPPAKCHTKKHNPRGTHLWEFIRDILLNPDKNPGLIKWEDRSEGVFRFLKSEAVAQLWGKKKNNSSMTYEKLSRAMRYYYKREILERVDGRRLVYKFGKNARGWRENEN
Method in brief: as §1

SPI1 = SPI1 (Homo sapiens, UniProt P17947 1-270)
Method in brief: as §1

SPIB = SPIB (Homo sapiens, UniProt Q01892 1-262)
Chain of SPIB (Q01892 whole entry): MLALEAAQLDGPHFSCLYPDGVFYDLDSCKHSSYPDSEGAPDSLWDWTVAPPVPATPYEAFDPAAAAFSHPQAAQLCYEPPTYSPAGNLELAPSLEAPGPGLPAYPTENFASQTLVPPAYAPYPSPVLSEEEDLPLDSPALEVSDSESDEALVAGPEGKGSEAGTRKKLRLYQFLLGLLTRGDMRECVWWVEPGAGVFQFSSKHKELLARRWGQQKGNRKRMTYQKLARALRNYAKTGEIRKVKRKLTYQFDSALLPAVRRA
Method in brief: as §1

ELK3 = target: T6, ELK3 (Homo sapiens, UniProt P41970 1-407)
T6 sequence: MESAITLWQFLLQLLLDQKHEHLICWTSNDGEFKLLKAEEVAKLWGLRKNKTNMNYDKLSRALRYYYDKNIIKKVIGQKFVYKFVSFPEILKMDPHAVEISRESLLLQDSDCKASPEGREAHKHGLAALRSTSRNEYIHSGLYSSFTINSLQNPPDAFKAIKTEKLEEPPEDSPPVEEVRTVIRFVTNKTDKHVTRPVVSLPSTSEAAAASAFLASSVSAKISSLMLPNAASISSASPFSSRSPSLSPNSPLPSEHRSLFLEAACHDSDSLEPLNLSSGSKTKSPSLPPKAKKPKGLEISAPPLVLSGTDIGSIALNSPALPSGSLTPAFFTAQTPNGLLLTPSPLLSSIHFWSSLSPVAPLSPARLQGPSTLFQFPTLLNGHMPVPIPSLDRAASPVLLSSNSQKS
Method in brief: as §1

Sequence	binding signal (FLI1)	binding signal (ELK1)	binding signal (GABPA)	binding signal (ERG)	binding signal (ELF1)	binding signal (EHF)	binding signal (SPI1)	binding signal (SPIB)	binding signal (ELK3)
CCCCCT	1.22 fold enrichment (6-mer frequency, TF over GST control)	1.26 fold enrichment (6-mer frequency, TF over GST control)	1.25 fold enrichment (6-mer frequency, TF over GST control)	1.21 fold enrichment (6-mer frequency, TF over GST control)	1.33 fold enrichment (6-mer frequency, TF over GST control)	1.26 fold enrichment (6-mer frequency, TF over GST control)	1.19 fold enrichment (6-mer frequency, TF over GST control)	1.24 fold enrichment (6-mer frequency, TF over GST control)	1.32 fold enrichment (6-mer frequency, TF over GST control)
CCGAAT	1.23 fold enrichment (6-mer frequency, TF over GST control)	1.1 fold enrichment (6-mer frequency, TF over GST control)	1.25 fold enrichment (6-mer frequency, TF over GST control)	1.07 fold enrichment (6-mer frequency, TF over GST control)	1.22 fold enrichment (6-mer frequency, TF over GST control)	1.24 fold enrichment (6-mer frequency, TF over GST control)	1.2 fold enrichment (6-mer frequency, TF over GST control)	1.22 fold enrichment (6-mer frequency, TF over GST control)	1.14 fold enrichment (6-mer frequency, TF over GST control)
TTCTCA	1.36 fold enrichment (6-mer frequency, TF over GST control)	1.31 fold enrichment (6-mer frequency, TF over GST control)	1.33 fold enrichment (6-mer frequency, TF over GST control)	1.26 fold enrichment (6-mer frequency, TF over GST control)	1.29 fold enrichment (6-mer frequency, TF over GST control)	1.19 fold enrichment (6-mer frequency, TF over GST control)	1.32 fold enrichment (6-mer frequency, TF over GST control)	1.31 fold enrichment (6-mer frequency, TF over GST control)	1.27 fold enrichment (6-mer frequency, TF over GST control)
AAACAA	1.24 fold enrichment (6-mer frequency, TF over GST control)	1.33 fold enrichment (6-mer frequency, TF over GST control)	1.2 fold enrichment (6-mer frequency, TF over GST control)	1.38 fold enrichment (6-mer frequency, TF over GST control)	1.28 fold enrichment (6-mer frequency, TF over GST control)	1.26 fold enrichment (6-mer frequency, TF over GST control)	1.32 fold enrichment (6-mer frequency, TF over GST control)	1.21 fold enrichment (6-mer frequency, TF over GST control)	1.36 fold enrichment (6-mer frequency, TF over GST control)
CTCCAC	1.56 fold enrichment (6-mer frequency, TF over GST control)	1.41 fold enrichment (6-mer frequency, TF over GST control)	1.46 fold enrichment (6-mer frequency, TF over GST control)	1.37 fold enrichment (6-mer frequency, TF over GST control)	1.38 fold enrichment (6-mer frequency, TF over GST control)	1.32 fold enrichment (6-mer frequency, TF over GST control)	1.55 fold enrichment (6-mer frequency, TF over GST control)	1.32 fold enrichment (6-mer frequency, TF over GST control)	1.54 fold enrichment (6-mer frequency, TF over GST control)
AATGAT	1.08 fold enrichment (6-mer frequency, TF over GST control)	1.22 fold enrichment (6-mer frequency, TF over GST control)	1.15 fold enrichment (6-mer frequency, TF over GST control)	1.14 fold enrichment (6-mer frequency, TF over GST control)	1.19 fold enrichment (6-mer frequency, TF over GST control)	1.2 fold enrichment (6-mer frequency, TF over GST control)	1.16 fold enrichment (6-mer frequency, TF over GST control)	1.12 fold enrichment (6-mer frequency, TF over GST control)	1.19 fold enrichment (6-mer frequency, TF over GST control)
CATCTA	1.22 fold enrichment (6-mer frequency, TF over GST control)	1.3 fold enrichment (6-mer frequency, TF over GST control)	1.25 fold enrichment (6-mer frequency, TF over GST control)	1.11 fold enrichment (6-mer frequency, TF over GST control)	1.25 fold enrichment (6-mer frequency, TF over GST control)	1.18 fold enrichment (6-mer frequency, TF over GST control)	1.16 fold enrichment (6-mer frequency, TF over GST control)	1.17 fold enrichment (6-mer frequency, TF over GST control)	1.13 fold enrichment (6-mer frequency, TF over GST control)
